IL-1B inflam inh: inflammasome signaling inhibition, IL-1 beta readout. THP-1 LPS/ATP IL-1B secretion, AlphaLISA, 16 h; active compounds read low. activity change, % at 57.5 µM. actives 4.7% (n = 360,000). AID 743279; in the data active = activity change below about -50%; inconclusive = mostly about -30% to -49%
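THP-1 cells pretreated 1 hr with compounds (up to 57.5 uM final), then stimulated with LPS (250 ng/mL final) plus ATP (1.25 mM final); secreted IL-1B measured by AlphaLISA after 16 hr, decreased signal indicating inhibition.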
HT1080 IDH1KD tx: toxicity to HT-1080 IDH1 knockdown cells (counter line) | AID 686971 | Potency, µM (highest dose often 46.1 µM), without a hit: at the top dose activity, negative = toxicity, most hits filed as cytotoxic | actives 2% (n = 360,000) | HT-1080 IDH1 knockdown viability, ATP luminescence, 48 h;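 also: potency is read from the fitted curve at half-maximal effect; 0% = DMSO wells and -100% = cell-free medium wells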
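Using the IDH1-knockdown HT-1080 line run in the same batch and compound series as the NT line, viability after 48 h at 37 °C was determined by CellTiter-Glo luminescence and expressed as % activity.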
HT1080NT lethal: kills 2HG-producing HT-1080-NT fibrosarcoma cells | HT-1080-NT fibrosarcoma viability, CellTiter-Glo ATP luminescence, 48 h | actives 1.6% (n = 360,000) | Potency, µM (series often up to 46.1 µM), for the others: at the highest dose activity, negative = less viability, hits mostly cytotoxic;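 also: NT is the 2HG producing partner of a matched IDH1 knockdown line; potency is read from the fitted curve at half-maximal effect; 0% = DMSO-treated cells and -100% = media-only wells without cells; nearly all actives have a fitted effect of over 55% in size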
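Compounds were tested in concentration-response format on HT-1080-NT cells for 48 hours at 37 degrees C. Cell viability came from CellTiter-Glo luminescence; curves were classified by r2, response magnitude and activity.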
TDP1 cell noCPT: qHTS for Inhibitors of human tyrosyl-DNA phosphodiesterase 1 (TDP1): qHTS in cells in absence of CPT. DT40 Tdp1-/- hTDP1 cells, no CPT, ATP luminescence, 48 h. Potency, µM (doses to about 46.2 µM), inactives show top-dose activity change, negative = growth inhibition, hits mostly inhibitors. actives 15% (n = 420,000). AID 686978, 2013; also: potency is read from the fitted curve at half-maximal effect; nearly all actives have a fitted effect of over 55% in size
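Stably hTDP1-transfected Tdp1-null chicken DT40 cells were treated with library compounds minus camptothecin and grown for at least 48 hr at 37 °C, after which cellular ATP was quantified by luminescence.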
TDP1 cell CPT: growth inhibition of DT40 Tdp1-/-;hTDP1 cells with camptothecin (screen for TDP1 inhibitors) | chicken DT40 Tdp1-/-;hTDP1 cells + 20 nM CPT, ATP luminescence, 48 h | Potency, µM (doses to about 46.2 µM), without a hit: at the highest dose activity change, negative = growth inhibition, usual class: inhibitors | actives 12% (n = 420,000); also: potency is read from the fitted curve at half-maximal effect; nearly all actives have a fitted effect of over 55% in size
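Chicken DT40 Tdp1-/- cells stably complemented with human TDP1 were seeded at 400 cells/well in medium containing 20 nM camptothecin, exposed to pin-transferred compounds, and grown at 37 °C for at least 48 hr. Viability was read as ATP luminescence.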
* = called active by the depositor; ? = inconclusive; . = not tested or not shown. Shown are actives, neighbours in structure and some others; about 19% of the full set was active somewhere. Unless noted, calls follow the shape of the dose curve; as a rule, active = well fitted curve in the direction sought with a large enough effect; inconclusive = small, poorly fitted or top-dose-only effect, or another doubt; inactive = no such curve, though single readings can be large; an effect the other way counts as inactive or inconclusive. Unless noted, % is scaled to controls: 0 for no effect and ±100 for the full control effect.

SMILES | IL-1B inflam inh | HT1080 IDH1KD tx | HT1080NT lethal | TDP1 cell noCPT | TDP1 cell CPT
CCNCc1cc([N+](=O)[O-])ccc1OCC | -8 | 2% | 5% | -12% | 0%
CCN(CC)S(=O)(=O)c1ccc(C(=O)NCCN2C(=O)S/C(=C\c3cccnc3)C2=O)cc1 | 15 | -8% | -1% | 18µM* | ?
Cc1ccc(-n2nc(C)c3c(C)c(CCC(=O)NCc4ccccc4)c(C)nc32)cc1 | 21 | 4% | -1% | ? | ?
Cc1ccccc1-c1nc(CN2CCC(C(=O)NCCc3ccccc3)CC2)c(C)o1 | . | . | . | 21µM* | 15µM*
CCC(=O)N1CCc2cc(Br)cc(S(=O)(=O)CCC(=O)Nc3cccc(CC)c3)c21 | . | . | . | -15% | -17%
COc1ccc(Cc2c(-c3ccco3)nc3c(C)cc(Br)cn23)c(C)c1 | 2 | 6.5µM* | ? | 2.3µM* | 2.9µM*
COc1ccc2cc(C(=O)N/N=C/c3cc(OC)c(OC)c(OC)c3)[nH]c2c1 | ? | -1% | -4% | -9% | -22%
CCc1ccc(C(=O)Nc2nc3ccccc3[nH]2)cc1 | 0 | ? | ? | 12µM* | 18µM*
COc1cc2c(cc1CNC[C@H]1O[C@@H](n3ccc(N)nc3=O)[C@H](O)[C@@H]1O)OCO2 | 18 | 21% | 8% | -11% | -2%
COC(=O)[C@@]12C[C@@H](CC(=O)NCCCCc3ccccc3)C(=O)N(Cc3ccco3)C1=CCC(C)(C)C2 | ? | ? | -2% | ? | 16µM*
COc1ccc(-n2c(SCC(=O)Nc3ccc(C(N)=O)cc3)nc3ccccc3c2=O)cc1OC | ? | -15% | ? | -25% | -12%
COc1ccc(N2CCN(C(=O)CCCCn3c(=O)[nH]c4ccsc4c3=O)CC2)cc1 | 15 | -11% | 14% | 26µM* | ?
CC1CCC(C(C)C)C(OC(=O)COC(=O)c2ccc(N)cc2)C1 (centres undefined) | 0 | -10% | -4% | ? | ?
COc1ccc(C(O)c2ncc(-c3cccc(OC)c3)[nH]2)cc1 (centres undefined) | -5 | 0% | -2% | -22% | -7%
COc1ccc(CNC(=O)C(c2ccco2)N(C(=O)CNS(=O)(=O)c2ccccc2)c2ccccc2C)cc1 (centres undefined) | -4 | 1% | 9% | ? | ?
Cc1ccnc(NS(=O)(=O)c2ccc(NS(=O)(=O)c3ccccc3)cc2)n1 | 18 | 6% | -2% | -13% | -10%
O=C(c1ccc(NS(=O)(=O)c2ccc(F)cc2)cc1)N1CCOCC1 | 8 | -5% | 0% | -1% | 4%
COc1ccc(-c2cc(C(=O)NCCN3CCOCC3)c3ccccc3n2)cc1OC | 0 | 12% | -4% | ? | 8%
CS(=O)(=O)N1CCC2(CCN(C(c3ccccc3)c3ccccc3)CC2)CC1 | . | . | . | -14% | -7%
Cc1c(C(C)C)c(=O)n(-c2ccc(S(=O)(=O)NC3CCCCC3)cc2)n1C | -54* | -11% | -5% | 5.2µM* | 5.8µM*
O=C(Nc1ccc(Br)cc1)N1CCc2ccccc2C1 | -83* | -3% | -5% | -11% | -23%
O=C(/C=C/c1cccc([N+](=O)[O-])c1)NCCSCc1ccc(Cl)cc1Cl | -75* | ? | -52% | 23µM* | 29µM*
CCOC(=O)c1cccc(N2C(N)=NC(N)=NC2(C)C)c1 | 0 | ? | ? | 4.1µM* | -23%
CC1CN(CCCCN2C(=O)c3ccccc3C2=O)CC(C)O1 (centres undefined) | 15 | 18% | 21% | 23% | -11%
CC1(C)N=C(N)N=C(N)N1c1cccc(C#N)c1 | 26 | 0.23µM* | ? | 1µM* | ?
SMILES | IL-1B inflam inh | HT1080 IDH1KD tx | HT1080NT lethal | TDP1 cell noCPT | TDP1 cell CPT
COC(=O)[C@H](Cc1ccccc1)NC(=O)NCCc1ccc(F)cc1 | -5 | -18% | ? | -25% | -1%
CCCCC[C@@H](C)N1C[C@H](COCc2ccccc2)Oc2cc(N3CC[C@@H](O)C3)ccc2S1(=O)=O | -13 | ? | ? | 21µM* | ?
CCN(CC)S(=O)(=O)c1cc(NC(=O)C(=O)c2c(-c3ccccc3)cc3ccccn23)ccc1C | 2 | -19% | -3% | 23µM* | 21µM*
CCc1ccc(C2c3c(oc4ccc(C)cc4c3=O)C(=O)N2c2nc(C)c(C)s2)cc1 (centres undefined) | . | . | . | -17% | -21%
CCCCCCCCCCCCCCC(C(=O)O)C(O)(CC(=O)OC)C(=O)O (centres undefined) | . | . | . | 8.2µM* | 10µM*
CC(=O)c1cccc(N(C(=O)c2ccco2)C(C(=O)NC2CCCCC2)c2ccc(C)o2)c1 (centres undefined) | 9 | 2% | 3% | -27% | 6%
CCC[C@@H]1CCCO[C@@](C(=O)NCc2ccc(S(C)(=O)=O)cc2)(C(F)(F)F)C1 | -8 | -1% | 4% | ? | 29µM*
CCOC(=O)[C@H]1[C@H]2COc3ccc(OC)cc3[C@@H]2N2C(=O)c3cc(OC)c(OC)cc3NC(=O)[C@@]12C | -55* | -17% | 3% | -66% | -35%
Cc1cc(-n2c(C)cc(C(=O)COc3cccnc3[N+](=O)[O-])c2C)no1 | 12 | -8% | 0% | 15µM* | 12µM*
CS(=O)(=O)Nc1cccc(-c2ccc3ncnc(NC4CC4)c3c2)c1 | . | . | . | 6.5µM* | 8.2µM*
COc1ccc(/C=N/NC(=O)c2ccc3nc[nH]c3c2)c(OC)c1 | -4 | -21% | 0% | ? | 4.6µM*
COc1ccc(N2CCN(C(=O)CCCn3c(=O)[nH]c4ccsc4c3=O)CC2)cc1 | -2 | 8% | 13% | -13% | -22%
O=C(O)c1ccccc1C(=O)c1ccc2c(c1)N(Cc1ccc(Cl)c(Cl)c1)C(=O)CO2 | -53* | -23% | -29% | ? | -24%
